TEAD-YAP inh – TEAD-YAP interaction inhibition; HEK-TIYL cells, TEAD-Gal4/YAP UAS-luciferase luminescence; inhibition, % at 9.12 µM; 640,000 tested, 1.4% active; AID 1259422; in the data active = inhibition above about 32%;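 also: 0% = median of test compound wells and 100% = reference inhibitor wells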
FBW7 act – human FBW7 E3 ligase activation, primary screen; normalized activity (activation), % at 26.1 µM; Q969H0; AID 1259310; 650,000 tested, 0.13% active; AlphaScreen FBW7–phospho-cyclin E peptide binding, activator screen; in the data active = normalized activity above about 1.9%;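 also: purified mutant Fbw7 with reduced substrate affinity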
MITF primary – blocks human microphthalmia-associated transcription factor. O75030. AlphaScreen MITF homodimerization, bead proximity signal. inhibition, % at 2.6 µM. 650,000 tested, 0.91% active. AID 1259374; in the data active = inhibition above about 50%;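 also: 0% = vehicle wells with protein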
GPR151 ag – activates the human receptor GPR151; Q8TDV0; PathHunter beta-arrestin GPR151 cells, luminescence; activation, % at 11.2 µM; 650,000 tested, 1% active; in the data active = activation above about 4.9%;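 also: 0% = median of compound wells and 100% = cells with positive control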
Target sequence (Q8TDV0 whole entry, looked up): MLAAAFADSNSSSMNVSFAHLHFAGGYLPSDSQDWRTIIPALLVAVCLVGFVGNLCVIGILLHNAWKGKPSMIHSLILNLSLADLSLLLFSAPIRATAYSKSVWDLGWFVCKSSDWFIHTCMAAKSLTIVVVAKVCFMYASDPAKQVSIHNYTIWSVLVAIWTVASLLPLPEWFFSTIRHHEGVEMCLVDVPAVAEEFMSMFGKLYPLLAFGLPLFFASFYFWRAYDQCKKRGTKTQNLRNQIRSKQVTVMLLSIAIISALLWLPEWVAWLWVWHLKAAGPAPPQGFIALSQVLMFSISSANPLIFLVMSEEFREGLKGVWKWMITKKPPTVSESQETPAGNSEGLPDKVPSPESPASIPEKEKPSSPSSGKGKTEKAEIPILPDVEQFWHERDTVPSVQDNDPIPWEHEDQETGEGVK
MITF inh conf – human MITF inhibition, confirmation | shares compounds with MITF primary | AlphaScreen MITF homodimerization, biotin/His-MITF beads | inhibition, % at 2.6 µM | 4,700 tested, 16% active | AID 1259372;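 active = inhibition above a cutoff derived from the DMSO control wells, cut at about 28% in these data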;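 also: 0% = MITF dimer wells with DMSO only; inhibitors lower the bead chemiluminescence by keeping MITF from dimerizing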
AS interf DR – AlphaScreen optical interference, dose response counter-screen; IC50, µM; AID 1259373; AlphaScreen optical interference counterscreen, cell-free; shares compounds with MITF primary; 480 tested, 6% active; call rule not given here
AS interf ctr – optically interferes with AlphaScreen signal; shares compounds with MITF primary; LysRS AlphaScreen counterscreen, signal interference, triplicate; inhibition, % at 2.6 µM; 4,700 tested, 7.6% active;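 active = inhibition above a cutoff derived from the DMSO control wells, cut at about 30% in these data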
* = called active by the depositor; x = no result shown; ! = not confirmed by another sample. Most compounds without a hit are left out; they make up all but 3.5% or so of the library.

SMILES | TEAD-YAP inh | FBW7 act | MITF primary | GPR151 ag | MITF inh conf | AS interf ctr | others
O=C(COC(=O)C1=NNC(=O)CC1)NCC1CCCCC1 | 1 | 0 | 15 | -3 | x | x
O=[N+]([O-])c1ccccc1CN1CCN(CC2CC=CCC2)CC1 (stereo unspecified) | -13 | 0 | 66* | 0 | -5 | 3
COc1cc(CNCc2ccncc2)cc(OC)c1OC | -1 | 0 | 58* | -1 | -1 | -5
CC(C)(C)NC(=O)CN1C(=O)C(C)(C)Oc2ccc(C(=O)NC3CCCCC3)cc21 | -1 | 0 | 9 | 0 | x | x
O=C(C1CCN(Cc2cccc(O)c2)CC1)N1CCN(c2ccccc2F)CC1 | 4 | 1 | 76* | 0 | -9 | -8
COCCCNC(=O)/C(C#N)=C/c1ccc(-c2ccc(Cl)c(C(=O)O)c2)o1 | 1 | 0 | 58* | 0 | 46* | 19 | AS interf DR=>6.5
COCCNC(=O)c1ccc(Cn2c(SCC(=O)Nc3cc(C)on3)nc3ccc(Br)cc3c2=O)cc1 | 5 | 0 | 1 | 1 | x | x
O=C(CSc1ccccc1)Nc1ccc(S(=O)(=O)N2CCCCC2)cc1 | 9 | 0 | 2 | 2 | x | x
CCOC(=O)c1cnc(SCC(=O)Nc2nc3c(s2)CC(C)(C)CC3=O)nc1N | 1 | 0 | 3 | 1 | x | x
COc1ccc(C(=O)NCc2nnc(SCC(=O)N3N=C(c4cccs4)CC3c3ccc(F)cc3)n2-c2ccccc2)cc1 (stereo unspecified) | 17 | 0 | -9 | 1 | x | x
Nc1ccc(NCCO)c(N)c1 | -1 | -1 | 57* | -1 | 52* | -5 | AS interf DR=>5.9
CCOC(=O)C1CCCCN1Cc1ccc(Br)cc1 (stereo unspecified) | 7 | 0 | 55* | 0 | 14 | 1
CC(=O)Nc1ccc(NC(=O)Cc2ccc(Cl)cc2)cc1 | -9 | 1 | 20 | 0 | x | x
O=C1C(=C2C=CN(CCc3ccccc3)C=C2)C(=O)c2ccccc21 | -65 | 0 | -7 | -1 | x | x
CCNc1nc(Nc2ccc3c(c2)OCO3)c2ncn(C(C)C)c2n1 | -45 | 0 | 10 | -1 | x | x
O=C(CSc1nsc(SCC(=O)Nc2ccc(Cl)c(Cl)c2)n1)Nc1ccc(Cl)c(Cl)c1 | -10 | 0 | 59* | 1 | 39* | 11
CC(C)CNC(=O)c1cn(C2CCCCC2)cc(C(=O)NCCc2cccnc2)c1=O | -43 | 0 | 51* | -1 | 3 | 0
COCCCNC(=O)CC(NS(=O)(=O)c1ccc(C)cc1)c1cccc(OC)c1OC (stereo unspecified) | 4 | 0 | 8 | 1 | x | x
Cc1nn(C(=O)c2ccc3c(c2)OCO3)c(N)c1-c1ccccc1 | -32 | 0 | 52* | -2 | 2 | 6
CN(C)CC(C)(O)c1ccc2c(c1)CN(Cc1cc(CN3CCCCC3)cs1)CCO2 (stereo unspecified) | 0 | 0 | -16 | 3 | x | x
CN1CCN(CCOc2ccc(C=O)cc2)CC1 | -44 | 0 | 74* | -1 | 6 | 14
CCc1nn2c(N)c(/C=C3\C=CC=C(OC)C3=O)c(=O)nc2s1 | -6 | 0 | 7 | 0 | x | x
O=S(=O)(Cc1ccccc1)N1CCN(Cc2ccc(Br)cc2)CC1 | 1 | 0 | 59* | 2 | 10 | 9
O=C(c1cccc(F)c1)N1CCN(c2ccc(N3CCOCC3)nn2)CC1 | 0 | 0 | 9 | 1 | x | x
COc1cc(-c2cnc3c(Nc4ccc(Cl)cc4)nccn23)cc(OC)c1OC | 4 | 0 | -9 | 0 | x | x
SMILES | TEAD-YAP inh | FBW7 act | MITF primary | GPR151 ag | MITF inh conf | AS interf ctr | others
CCN(CC)C(=S)NC(=O)/C=C/c1ccco1 | -13 | 0 | 52* | 1 | 73* | 1 | AS interf DR=>6.5
Cc1csc(CNC(=O)C2CC(C(c3ccccc3)c3ccccc3)=NO2)n1 (stereo unspecified) | 6 | 0 | -2 | 1 | x | x
Cc1occc1C(=O)NCc1ccco1 | -3 | 0 | 41 | -1 | x | x
COc1cccc(CN2CCN(Cc3cc(OC)c(OC)cc3[N+](=O)[O-])CC2)c1 | 7 | 0 | 76* | 0 | 11 | 20
Nc1nc(N)nc(CCCn2c(-c3nonc3N)nc3ccccc32)n1 | 57* | 0 | 12 | 0 | x | x
O=C(CCl)N1CCc2ccccc2C1 | 12 | 0 | 10 | 1 | x | x
Cc1cc(=O)n(C)c(=O)n1CCCCNCCO | 4 | 0 | 72* | 0 | -5 | -4
Cc1ccc(N2C(=O)CC(NC34CC5CC(CC(C5)C3)C4)C2=O)cc1 (stereo unspecified) | -6 | 0 | -1 | -1 | x | x
CC(=O)CC(=O)Nc1ccnn1-c1ccccc1 | 1 | 0 | -17 | -1 | x | x
O=C(CN1CCN(C(=O)CSc2ccc(F)cc2)CC1)c1cccs1 | -12 | 0 | 80* | -1 | 8 | 15
Cc1ccc(CN2CCNC(=O)C2CC(=O)NCc2cnn(C)c2)cc1 (stereo unspecified) | 1 | 0 | -4 | 0 | x | x
O=C(NCc1ccccc1)C1CC12CCN(C(=O)CCCc1cccs1)CC2 (stereo unspecified) | -33 | 0 | 62* | 1 | 1 | 7
CCN1C(=O)c2cccc3c(N4CCOCC4)ccc(c23)C1=O | -35 | 0 | -11 | 2 | x | x
COc1ccc(/C=C2\N=C(c3ccc(Br)o3)OC2=O)cc1OC | 0 | 0 | 2 | 1 | x | x
COc1ccc(C(=O)/C=C/Nc2ccc(F)cc2F)cc1 | -33 | 1 | 17 | -1 | x | x
N[C@H]1CCC[C@H](C(=O)Nc2cccc3c(=O)[nH]cnc23)C1 | 3 | 0 | 54* | 0 | 26 | 11
COc1ccc(C)cc1NC(=O)C(NCC(O)c1ccccc1)c1ccccc1 (stereo unspecified) | -5 | 0 | 84* | 4 | 30* | 29 | AS interf DR=>7
CCN1CCN(CC(O)COC(c2ccccc2)c2ccccc2C)CC1 (stereo unspecified) | 1 | 0 | 88* | 0 | 10 | 15
COc1ccccc1C1(NC(=O)CCCCC2SCC3NC(=O)NC32)CCCC1 (stereo unspecified) | -4 | -1 | 105* | 3 | 66* | 9 | AS interf DR=4.9*

Assay outcomes deposited in PubChem BioAssay by The Scripps Research Institute Molecular Screening Center.
